Measurements: PubChem BioAssay AID602241 (Southern Research Specialized Biocontainment Screening …, 2012)
Potency and affinity values are given separately. Active and inactive are the calls of the source. Where a call stands in place of a potency, no number is given. The rule behind the calls is not given here.

Test: Confirmatory cell based cytopathic effect inhibition, VEEV TC 83 infected cells (AID 602241)

Row | Structure (SMILES) | outcome
1 | O=C(Oc1ccc2ccccc2c1Br)N1CCCCCC1 | inactive
2 | O=c1c2cc([N+](=O)[O-])ccc2nc(CN2CCN(c3ccccc3)CC2)n1-c1ccccc1F | inactive
